Compound activity: PubChem, National Center for Advancing Translational Sciences (NCATS)
This is a sample that favours compounds with a hit; in the whole collection about 21% have one here.
Shiga toxin inh = A qHTS for Small Molecule Inhibitors of Shiga Toxin; AID 2315, 2010; inhibition, % at 38.7 µM; 9.2% of 290,000 active; Vero cells, Shiga toxin protein synthesis inhibition reporter; in the data active = inhibition mostly above about 28%, no sharp cut-off; inactive = mostly below about 43%; also: 0% is about no effect
NS1 inh = qHTS Assay for Inhibitors of Influenza NS1 Protein Function; Potency, µM (titrated, usually from 46.1 µM), for the others: at the highest dose activity, positive = more growth; 0.4% of 270,000 active; AID 2326, 2010; calls by dose curve; also: potency is read from the fitted curve at half-maximal effect; actives are rising curves; nearly all actives have a fitted effect of over 50% in size
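In this qHTS, NS1 from influenza A is expressed in budding yeast, where it slows growth. Cells are switched from glucose to 2% galactose medium (pH 6.0, -URA), treated with compound, and growth recovery is read at OD600.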
Pf growth 96h = Primary qHTS for delayed death inhibitors of the malarial parasite plastid, 96 hour incubation; P. falciparum luciferase reporter growth, 96 h; Potency, µM (doses to about 28.7 µM), for the others: at the highest dose activity change, negative = inhibition, hits mostly inhibitors; 6.9% of 320,000 active; AID 504834, 2011; also: potency is read from the fitted curve at half-maximal effect; % is scaled to controls: 0 for no effect and ±100 for the full control effect
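Compounds incubated with erythrocytes infected by luciferase-expressing P. falciparum (2% hematocrit, 0.05% parasitemia final) for 96 hours, 37 C in 5% CO2. Growth inhibition scored as decreased luciferase luminescence.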
Pf growth 48h = Primary qHTS for delayed death inhibitors of the malarial parasite plastid, 48 hour incubation; P. falciparum luciferase growth in erythrocytes, 48 h; Potency, µM (titrated, usually from 28.7 µM), inactives show at the highest dose activity change, negative = inhibition, actives largely listed as inhibitors; 5.9% of 310,000 active; also: potency is read from the fitted curve at half-maximal effect; % is scaled to controls: 0 for no effect and ±100 for the full control effect
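Here the parasites carry a stable luciferase gene and grow inside erythrocytes in Albumax-based RPMI medium with compound for one erythrocytic cycle. Activity is scored as loss of luminescent signal.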
CHX counter = Cycloheximide Counterscreen for Small Molecule Inhibitors of Shiga Toxin. max response, %. 12% of 300,000 active. AID 2314, 2010. cell reporter, cycloheximide protein synthesis inhibition counterscreen; in the data active = max response mostly above about 13%, no sharp cut-off; inactive = mostly below about 14%; also: read at 38.3 µM for the half of the compounds with a filed dose; 0% is about no effect
* = called active by the depositor; ? = inconclusive; nt = no result given; ! = a repeat was not active; [ ] = another dose, or the depositor's remark. Unless noted, calls follow the shape of the dose curve; as a rule, active = well fitted inhibition curve with a large enough effect; inconclusive = small, poorly fitted or top-dose-only effect, or another doubt; inactive = no such curve, though single readings can be large or run the other way.

SMILES	Shiga toxin inh	NS1 inh	Pf growth 96h	Pf growth 48h	CHX counter
O=C1CCCc2sccc2N1	31	15%	3.3µM*	19%	8
Cc1ccc2nc(NC(=O)CC3Oc4ccccc4NC3=O)sc2c1 (centres undefined)	7	1%	14%	20%	8
O=C(COc1ccc2ccc(=O)oc2c1)Nc1nccs1	68*	0%	197%	161%	64*
Cc1cc(NC(=O)c2cc(Cl)ccc2Cl)no1	-19	-10%	?	5%	-1
O=C(c1ccccc1)c1nn(-c2ccccc2)c2nnc(Cc3ccccc3)c(=O)n12	15	2%	10µM*	10µM*	1
COc1cccc(N2C(=O)C(O)=C(C(C)=O)C2c2ccc(OC)c(OC)c2)c1 (centres undefined)	-16	15%	?	13µM*	8
Cc1cccn2c(=O)c3cc(C(=O)NC4CCCCC4)c(=N)n(CCN4CCOCC4)c3nc12	-15	0%	?	?	-1
COC1CCN(Cc2c(C(=O)N3C[C@@H](C)O[C@@H](C)C3)nc3ccc(Cl)cn23)CC1	-10	-17%	-25%	3%	0
COc1ccc(Cl)cc1NC(=O)C[n+]1cccc(C)c1	-1	?	18%	12µM*	-3
CCOC(=O)c1ccc(NS(=O)(=O)c2cc(-c3nnnn3C(C)C)ccc2OC)cc1	18	-10%	7%	0%	9
NCCCn1c(C(=O)c2ccc(Cl)cc2)c2ccc(C(F)(F)F)cc2[n+]1[O-]	nt	nt	?	9.3µM*	nt
O=c1[nH]c2ccccc2c(O)c1-c1ccccc1[N+](=O)[O-]	-32	7%	0%	18%	-3
COc1ccccc1-n1cc(-c2ccc(Cl)cc2)[nH]c1=O	-11	4%	?	-23%	1
O=[N+]([O-])c1cc(N=Nc2ccc3ccccc3c2)ccc1O	nt	3%	77%	150%	13*
Nc1nc(Nc2cccc(F)c2)nc(NCc2ccco2)c1[N+](=O)[O-]	36	-3%	?	-29%	13*
O=C1C(=O)c2ccccc2C(O)=C1C1CCC(c2ccc(Cl)cc2)CC1 (centres undefined)	nt	nt	0.0005µM*	0.0006µM*!	nt
Cc1ccc2nc3ccc(N4CCN(C)CC4)nn3c(=O)c2c1	57*	-1%	103%	175%	32*
c1ccc(CCNc2nc(-c3ccncc3)nc3ccccc23)cc1	-16	-2%	?	?	-1
CC1CC(C)CN(S(=O)(=O)c2ccc(NC(=O)CN3CCCCCC3)cc2)C1 (centres undefined)	nt	nt	?	7.4µM*	nt
COc1ccc(N2CCN(CCNC(=O)C3CC(=O)N(C4CCCC4)C3)CC2)cc1 (centres undefined)	-24	-11%	1.9µM*	17%	-3
CCN(CC)c1ccc(CN2CCC(C(=O)NCc3ccc(C)cc3)CC2)cc1	-3	6%	-17%[1.15 µM]	25%	-2
O=C(Nc1cccc([N+](=O)[O-])c1)c1ccc2nsnc2c1	27	4%	13µM*	4%	17
Cc1ccc(Cn2nnc(C(=O)Nc3cccc(C)c3C)c2N)cc1	-2	-7%	21%	?	2
O=C(CSc1ncnc2nc[nH]c12)Nc1nnc(SCc2ccc(Cl)c(Cl)c2)s1	1	8%	-5%	-8%	3
CC(=O)c1ccc(Nc2c3c(c(C#N)c4nc5ccccc5n24)CCC3)cc1	-4	22%	216%	3.3µM*	-3
SMILES	Shiga toxin inh	NS1 inh	Pf growth 96h	Pf growth 48h	CHX counter
COc1ccc(C(=O)Nc2ccccc2C(N)=O)cc1	94*	-50%	nt	192%	27*
Cc1ccc(CNC(=O)CCS(=O)(=O)c2ccc3c(c2)NC(=O)CS3)cc1	-2	7%	47%	9%	-10
O=S(=O)(c1ccc(Br)cc1)n1c(Cc2ccccc2)nc2ccccc21	-9	-1%	?	-7%	-3
CCc1nnc(NC(=O)CCS(=O)(=O)c2ccc(C)cc2)s1	nt	nt	5%	?	nt
COc1ccc(S(=O)(=O)NCCc2c[nH]c3ccc(Cl)cc23)cc1	-3	0%	?	-13%	1
O=[N+]([O-])c1cc(Cl)ccc1NCCc1ccccn1	57*	-42%	37%	28%	18*
O=C1c2ccccc2C(=O)c2cc(NC(=O)C3CC3)ccc21	33*	0%	?	256%	20*
